AmpC no deterg: qHTS Inhibitors of AmpC Beta-Lactamase (assay without detergent) | 330,000 tested, 0.52% active | P00811 | Potency, µM (doses to about 57.1 µM), hits mostly inhibitors | AmpC nitrocefin hydrolysis, absorbance 480 nm, 0.0001% Triton; further: nearly all actives have a fitted effect of over 20% in size
Target sequence (P00811 whole entry, looked up): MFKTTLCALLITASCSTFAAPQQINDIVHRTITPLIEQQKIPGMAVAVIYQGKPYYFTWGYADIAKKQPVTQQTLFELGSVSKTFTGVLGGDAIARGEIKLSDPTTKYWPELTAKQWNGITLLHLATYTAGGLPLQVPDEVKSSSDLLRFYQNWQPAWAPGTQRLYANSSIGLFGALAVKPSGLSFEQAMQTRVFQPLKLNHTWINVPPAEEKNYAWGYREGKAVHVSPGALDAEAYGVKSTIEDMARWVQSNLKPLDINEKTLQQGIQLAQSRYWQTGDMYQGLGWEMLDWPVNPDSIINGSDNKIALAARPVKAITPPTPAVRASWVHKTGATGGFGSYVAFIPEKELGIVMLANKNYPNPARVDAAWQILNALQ
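20 mM phosphate pH 7.0 + 0.01% (detergent screen) or 0.0001% Triton X-100; 5.3 nM AmpC reagent; cpd preinc 15 min RT; nitrocefin (800 uM stock) to start; A480 q20 s × 4 min; Activity was normalised to no-enzyme and no-compound control wells.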
SARS PLP yeast: qHTS of Yeast-based Assay for SARS-CoV PLP. S. cerevisiae expressing SARS-CoV PLpro, growth rescue. Potency, µM (titrated, usually from 32.9 µM), actives largely listed as activators. 330,000 tested, 0.19% active. AID 485353, 2010; calls by dose curve; further: nearly all actives have a fitted effect of over 55% in size
Pf growth 48h: Primary qHTS for delayed death inhibitors of the malarial parasite plastid, 48 hour incubation | 310,000 tested, 5.9% active | Potency, µM (series often up to 28.7 µM), actives largely listed as inhibitors | P. falciparum luciferase growth in erythrocytes, 48 h
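Luciferase-expressing parasites in RBCs, 2% Hct / 0.1% parasitemia final; RPMI 1640 + 0.5% Albumax; 37 C, 5% CO2, one generation; luminescence read-out, lower signal = inhibition.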
Sm TGR inh: qHTS Assay for the Inhibitors of Schistosoma Mansoni Peroxiredoxins. Schistosoma mansoni thioredoxin glutathione reductase (TGR), Q962Y6. purified TGR, DTNB reduction, TNB absorbance 405 nm. Potency, µM (highest dose often 114 µM), most hits filed as inhibitors. 360,000 tested, 3% active; further: nearly all actives have a fitted effect of over 60% in size
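TGR 20 nM + NADPH 100 uM (dispensed conc.), cpd preinc 15 min RT; start with NADPH (500 uM addition) then DTNB (15 mM addition). Kinetic TNB absorbance, 405 nm filter. Four-parameter Hill fit across titration.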
AmpC inh detg: qHTS Inhibitors of AmpC Beta-Lactamase (assay with detergent) | AmpC hydrolysis of nitrocefin, absorbance 480 nm, 0.01% Triton | Potency, µM (titrated, usually from 114 µM), actives largely listed as inhibitors | 370,000 tested, 0.041% active; further: nearly all actives have a fitted effect of over 25% in size
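AmpC (5.3 nM in the dispensed reagent) in 20 mM phosphate pH 7.0 with 0.01% (detergent screen) or 0.0001% Triton X-100 was preincubated with compounds for 15 min at room temperature. Nitrocefin was then added from an 800 uM solution, and hydrolysis was followed at 480 nm.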
Pf growth 96h: Primary qHTS for delayed death inhibitors of the malarial parasite plastid, 96 hour incubation | P. falciparum luciferase reporter growth, 96 h | Potency, µM (doses to about 28.7 µM), hits mostly inhibitors | 320,000 tested, 6.9% active
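Two parasite generations (96 h, 37 C, 5% CO2) of compound exposure in infected erythrocytes (0.05% parasitemia, 2% hematocrit). Luciferase-reporter P. falciparum; decreased luminescence indicates inhibited growth, aimed at apicoplast-acting delayed death.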
Of the large screens only hits and unclear results are named; the others gave an inactive call. Shown are actives, neighbours in structure and some others; about 12% of the full set was active somewhere. Unless noted, the call rests on the fitted dose curve; in most records, active means well fitted curve in the direction sought with a large enough effect; inconclusive means small, poorly fitted or top-dose-only effect, or another doubt; inactive means no such curve, though single readings can be large; an effect the other way counts as inactive or inconclusive.

CC(C)c1ccc(NC(=O)c2cc(S(=O)(=O)N3CCCCC3)cn2C)cc1	AmpC inh detg inconclusive (no result: AmpC no deterg, SARS PLP yeast, Pf growth 48h, Pf growth 96h)
CCC1=C(OC(=O)N(CC)CC)N2C(=O)OC(=NCC3CC3)[C@]2(Cc2ccccc2)[C@H]2C1=CC[C@H]1C(=O)N(CC)C(=O)[C@H]12	Pf growth 48h 7.4µM, Pf growth 96h 13µM
CCCC(C(=O)Nc1ccc(S(=O)(=O)N2CCCC2)cc1)c1ccccc1 (configuration not stated)	Pf growth 48h 10µM, Pf growth 96h inconclusive
COc1ccc(CCNC(=O)C2CCN(C(=O)c3ccc(F)cc3)CC2)cc1OC	none
O=C1CCCC(=NNC(=O)c2cc3ccccc3cc2O)C1	AmpC no deterg 31.6µM (no result: Pf growth 48h, Sm TGR inh, AmpC inh detg, Pf growth 96h)
Cc1ccc(Cn2ccc(NC(=O)c3cc(-c4ccc(Cl)cc4)on3)n2)cc1	none
CCCCc1oc2ccccc2c1C(=O)c1cc(I)c(OCCN(CC)CC)c(I)c1	Pf growth 48h 8.28µM, Pf growth 96h 4.15µM (no result: Sm TGR inh)
COc1cc(/C=C/c2cc[n+](C)cc2)ccc1OCC(=O)Nc1ccc(Cl)c(Cl)c1	Pf growth 48h inconclusive, Sm TGR inh inconclusive
CCC1CCC(C(=O)NC(CCSC)C(=O)NCCN(CC(C)C)CC(C)C)CC1 (configuration not stated)	Pf growth 96h 14.7µM
CC1=CC(=O)c2c(O)ccc(O)c2C1=O	AmpC no deterg 14µM, Pf growth 48h inconclusive, Sm TGR inh inconclusive, AmpC inh detg inconclusive, Pf growth 96h inconclusive
COC(=O)c1ccc(Nc2cc(C)nc3ccc(C)cc23)cc1	Pf growth 48h inconclusive, Pf growth 96h inconclusive
COc1ccc(Cc2noc(CN3CCCN(Cc4ccc(F)cc4)CC3)n2)cc1OC	Sm TGR inh inconclusive
Cc1cc2cc(CN(CCCO)S(=O)(=O)c3cccc4nsnc34)c(=O)[nH]c2cc1C	Pf growth 48h 9.28µM
Cc1cccc2nc(CNC(=O)CC3C(=O)NCCN3Cc3cccc(F)c3)cn12 (configuration not stated)	none
O=C(O)CN1C(=O)NC2(CCCc3ccccc32)C1=O (configuration not stated)	none
COc1ccc(-c2nc3scc(CCNS(=O)(=O)c4cccc(C(C)=O)c4)n3n2)cc1	none (no result: AmpC no deterg, SARS PLP yeast, Pf growth 48h, Pf growth 96h)
COc1ccc(OC)c(C2=NO[C@@](CC(=O)O)(C(=O)Nc3ccc4c(c3)OCCO4)C2)c1	Sm TGR inh 13µM
Cc1cc(C(=O)N/N=C/c2ccc([N+](=O)[O-])s2)n[nH]1	Pf growth 48h inconclusive, Pf growth 96h 2.08µM
O=C(Cn1c(=O)n(-c2ccccc2)c(=O)c2c3c(sc21)CCCC3)Nc1cccc(F)c1	none (no result: AmpC no deterg, SARS PLP yeast, Pf growth 48h, Pf growth 96h)
CCOCCCn1c(=N)c(C(=O)NC(C)c2ccccc2)cc2c(=O)n3cccc(C)c3nc21 (configuration not stated)	none (no result: AmpC no deterg, SARS PLP yeast, Pf growth 48h, Pf growth 96h)
CCn1c(SCC(=O)Nc2ccc(C(C)=O)cc2)nc2nc3c(cc2c1=O)CCCC3	Pf growth 48h inconclusive, AmpC inh detg inconclusive, Pf growth 96h inconclusive
COc1ccc2nc(SCC(=O)NCC3CCCO3)c(C#N)cc2c1 (configuration not stated)	Pf growth 96h 2.1µM
Cc1cc(C)c(S(=O)(=O)N(CC(=O)N2CCOCC2)C2CCCCC2)c(C)c1	SARS PLP yeast inconclusive, Pf growth 48h inconclusive, Pf growth 96h inconclusive
Cc1cccc(NC(=O)Cn2nc(-c3ccccc3)c3cnc4ccccc4c32)c1	AmpC inh detg inconclusive (no result: AmpC no deterg, SARS PLP yeast, Pf growth 48h, Pf growth 96h)
Cc1c(/C(O)=C2/C(=O)C(=O)N(CCN(C)C)C2c2ccc(C(C)C)cc2)cnn1-c1ccccc1 (configuration not stated)	none
Cc1cc(C)c2nc(NNC(=O)c3cc(-c4cccs4)nc4ccccc34)sc2c1	SARS PLP yeast inconclusive, Pf growth 48h 1.85µM, Pf growth 96h 3.29µM
NC(=O)c1c(NC(=O)COC(=O)c2ccc(O)c(Cl)c2)sc2c1CCCC2	AmpC no deterg 16µM (no result: Pf growth 48h, Sm TGR inh, AmpC inh detg, Pf growth 96h)
CC(=O)c1ccc(NC(=O)CSC2=Nc3ccccc3N=C(c3ccc(F)cc3)C2)cc1	none (no result: AmpC no deterg, SARS PLP yeast, Pf growth 48h, Pf growth 96h)
COc1ccccc1NC(=O)CN1C(=O)COc2ccc(C)cc21	none
